Experimental findings from the supplement of paper PMC10105736 are described below.

Holding throughout (experiment): MAPPIT interaction score (arbitrary units); higher = stronger binary interaction signal, active = hit call of the paper
The target in one assay is ATPsynG. To be noted: MAPPIT configuration: N-N; pair source set: Lit-BS-16. As to the method: (§1)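 MAPPIT in HEK293T cells: Drosophila bait and prey ORFs (from the FlyBi ORF collection) were co-transfected in quadruplicate, with two wells stimulated by erythropoietin. Interaction-dependent JAK-STAT activation was read out with a STAT-responsive firefly luciferase reporter. Positive calls use the 99th percentile of random reference set (RRS) scores within each batch […]. Batches Dvs01 and Dvs02 used the N-N configuration and Dvs04 the N-C configuration. Pairs come from FlyBi screens, CuraGen, DPiM, Finley Y2H, Lit-BM-16, Lit-BS-16 and RRS.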

In the next assay the target is sle. The note with it: MAPPIT configuration: N-N; pair source set: Lit-BS-16. As to the method: as §1
For the next assay, the target named is ATPsynF. To be noted: MAPPIT configuration: N-N; pair source set: DPIM. As to the method: as §1
In a further assay the target is ATPsynC. To be noted: MAPPIT configuration: N-C; pair source set: screen_3. As to the method:
as §1

The next assay has as its target ATPsyndelta. As to the method: as §1
The target of another assay is ATPsyngamma. The note with it: MAPPIT configuration: N-N; pair source set: DPIM. On the procedure: as §1
The next assay deals with CG15572. The note with it: MAPPIT configuration: N-C; pair source set: screen_4. As to the method: as §1
The target of the next assay is CG42659. To be noted: MAPPIT configuration: N-C; pair source set: screen_3. As to the method:
as §1

The next assay deals with Polr3E. The note with it: MAPPIT configuration: N-C; pair source set: screen_4. As to the method:
as §1

A further assay deals with ATPsynCF6L. To be noted: MAPPIT configuration: N-C; pair source set: screen_3. As to the method:
as §1

The next assay addresses CG13643. The note with it: MAPPIT configuration: N-C; pair source set: screen_3. On the procedure:
as §1

The next assay addresses Dpm3. To be noted: MAPPIT configuration: N-C; pair source set: screen_3. As to the method:
as §1

The next assay addresses NaPi-T. The note with it: MAPPIT configuration: N-C; pair source set: screen_4. On the procedure:
as §1

Another assay addresses Pdk1. The note with it: MAPPIT configuration: N-N; pair source set: Curagen_high_conf. On the procedure:
as §1

The target in another assay is Acp1. The note with it: pair source set: RRS. As to the method:
as §1

Unmarked numbers belong to inactive results.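 Rule for the calls: active = MAPPIT score above the 99th percentile of random reference set scores in the same batch; inactive = at or below it.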
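Note: HEK293T cells with Epo stimulation, STAT-responsive firefly luciferase reporter, fold induction versus unstimulated cells divided by the larger fold induction of two negative controls lacking either bait or prey.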

B1: Arp6 (protein)
chain: MANAVVVLDNGAHTAKVGLANQDEPHVVPNCIMKAKSERRRAFVGNQIDECRDTSALYYILAFQRGYLLNWHTQKTVWDYIFSKDGIGCSLENRNIVITEPQMNFQSIQEATLEILFEEYKVDGVYKTTAADLAAFNYVADSEERTTMESLNCIIIDVGYSFTHVVPFVLGRRVLQGIRRIDMGGKALTNQLKELISYRHLNVMDESHVVNQIKEDVCFVAEDFKQAMQVHYSEEKRREVTVDYVLPDFTTVKRGYVRVPGKPREDEEQQQMVSLCNERFTVPELLFNPSDIGVQQVGIPEAVADCLKACPWEAHRELLLNILIVGGSAQFPGFLPRLKRDLRALVPDDLEVSLICPEDPVRYAWYGGKEVATSPNFEEFVYTQDDYEEYGFQGINQR
With B1, the MAPPIT interaction score was 0.0569 in the assay with ATPsynG and -0.421 with sle.

B2: ATPsynCF6 (protein)
chain: MLSQSLLSGMRVLRTEARRNFGIVAPALNKASDPIQQLFLDKVREYKQKSAGGKLVDSNPDIERELKTELDRVAKQFGSDGKTDMLKFPEFQFPDVKVDPITQAPQ
For the molecule B2, in the assay with ATPsynF, the MAPPIT interaction score was -0.221.

B3: stas (protein)
chain: MSYCSGVAISADEGITMRNGRAKALQEHSPDQVATPLLPQVPPQEQQDLNPQQQQQQQQQQQATPQKQAMSADEKKATKKSLVIVAGIFVASLVTMCYVYAIFPELNASEKQHLKIPRDIQDAKMLAKVLDRYKDMYYFEVMFGVVVAYVFLQTFAIPGSLFLSILLGFLYKFPIALFLICFCSALGATLCYTLSNLVGRRLIRHFWPKKTSEWSKHVEEYRDSLFNYMLFLRMTPILPNWFINLASPVIGVPLHIFALGTFCGVAPPSVIAIQAGKTLQKMTSSSEAFSWTSMGILMACACASLLPGLLKNKFKHKKEA
Take B3: the MAPPIT interaction score with ATPsynC was 0.0375.

B4: ATPsynF (protein)
chain: MAFGDYPAEYNPKVHGPYDPARFYGKADVPFGQVKLGEIGAWLGRRNKTPNAVAGAVSRAWWRWQHKYVFPKRAGIAPFFQLTVASMTFFYLINYTKLKHHRNYKYH
With B4, the MAPPIT interaction score in the assay with ATPsyndelta (MAPPIT configuration: N-N, pair source set: DPIM) is 0.173.

B5: CycA (protein)
chain: MASFQIHQDMSNKENPGIKIPAGVKNTKQPLAVIGGKAEKNALAPRANFAVLNGNNNVPRPAGKVQVFRDVRNLNVDENVEYGAKKSNVVPVVEQFKTFSVYEDNNDTQVAPSGKSLASLVDKENHDVKFGAGQKELVDYDLDSTPMSVTDVQSPMSVDRSILGVIQSSDISVGTETGVSPTGRVKELPPRNDRQRFLEVVQYQMDILEYFRESEKKHRPKPLYMRRQKDISHNMRSILIDWLVEVSEEYKLDTETLYLSVFYLDRFLSQMAVVRSKLQLVGTAAMYIAAKYEEIYPPEVGEFVFLTDDSYTKAQVLRMEQVILKILSFDLCTPTAYVFINTYAVLCDMPEKLKYMTLYISELSLMEGETYLQYLPSLMSSASVALARHILGMEMWTPRLEEITTYKLEDLKTVVLHLCHTHKTAKELNTQAMREKYNRDTYKKVAMMESVEMSKDDFDQLCEAYNCKQKEDEHQQPDINTKSNVNLFYKF
Turning to B5, the MAPPIT interaction score with ATPsyngamma was 1.52.

B6: Crk (protein)
chain: MDTFDVSDRNSWYFGPMSRQDATEVLMNERERGVFLVRDSNSIAGDYVLCVREDTKVSNYIINKVQQQDQIVYRIGDQSFDNLPKLLTFYTLHYLDTTPLKRPACRRVEKVIGKFDFVGSDQDDLPFQRGEVLTIVRKDEDQWWTARNSSGKIGQIPVPYIQQYDDYMDEDAIDKNEPSISGSSNVFESTLKRTDLNRKLPAYARVKQSRVPNAYDKTALKLEIGDIIKVTKTNINGQWEGELNGKNGHFPFTHVEFVDDCDLSKNSTEIC
For B6, the MAPPIT interaction score is 2.72 with ATPsyndelta (MAPPIT configuration: N-C, pair source set: screen_4); 0.475 with CG15572; 0.17 with CG42659; 2.44 with Polr3E.

B7: Mst57Da (protein)
chain: MKFLALFVTLLVVLALVSAQKSQNTNHNVIVIGAKKPGAAPAAAAAAAPAAPPAAAPAAAPAAPEAGLADAPAES
On to B7, for which the MAPPIT interaction score with ATPsynCF6L is 0.192; with CG13643 it was -0.565; with Dpm3, 0.043; in the assay with NaPi-T, 1.02; in the assay with Pdk1, -0.52.

B8: spir (protein)
chain: MTEHQAEEQADTPPTKVKATPTPTPSGKFKDAKEDAFLSTSPDSANGDAQHKLPADQLAMSSSAHPQQAGQARPLILQAFHRCSSPEQCVTLHDILDSFKAPLSEDQAWALIHQFAGLYHQVAVQAHTCAADYEAALPTGFELHFHRDGSVHFSGPDQLTPKEQLQQEQIPLPPQHDVIVDQPDHSASSSGDSSVINRAFDNSNHHHHHQHHHPPLVVSHRKIISELAEIVYTALDYNLPEDEECQVSQELENLFNFMTADETDDDCIDEGIDEGDKRWDDESEEERNDTKELEHIIETCRNHIKTTLPENHYRAVCRALVTETIELRVFLQQVLNNEAGAEKLIKASESSATTQQELAKLGFNDWARFWVQVIDELRRGVRLKKSNHERTPIEYELTPYEILMGDIRAKKYQLRKVMVNGDIPPRVKKDAHAMILEFIRSRPPLKKASDRQLGPPRMCEPSPREQLMESIRKGKELKQITPPEAPTLRERVLPSANSTLSRSRQRLIKVDFSKFQDDDLFYDENSISSSHSTAATHQHHPHFAEMHRCSQPKMPPYPFGGYMVPSQARQDCRETASLMRPRRTMEPAKQVPPPEEPSFTKDEYHKFYDTALESYDLATQCESRRASLRRHTIVGCQSNLDETHSMPPTRPESRQSDDVSKETPKRSPAEQTHPSDEGSSTSSLGPWNKSFMDKQTWMERGDDRLSVTLAEIVHIRSVMTKAELEGLPMDVRVKEDVEKRRVCFLCLRTRFSFFGPWGIQCKLCQRTVCAKCYTKMRIPSEHFRNVPLVLISPSLLSSPASSSTPSPSHHAQQAHSSSTGNIMDDQFPKSLIERLLRSESDRKTRSTVGSAPSSPKHQRSNMSTPGISVGPGASSSSAAATGQAVEALHDQATMSSSYSAAMRPSGVHQQQKQHYNNAMSRSMEGPRSLPVHSPAYRPLSNNSTLERKSRFSRGFNLFSSGSHLAQTQEQKENLRGEQVTVCNDCQGLVNEITSSVKQKRSSARNRTIQNLTLDLTPVWK
For B8, the MAPPIT interaction score was -0.762 with Acp1 (MAPPIT configuration: N-C) and 0.149 with Acp1 (MAPPIT configuration: N-N).
